SKKanGAS inh: S. pyogenes SKKanGAS growth inhibitors in kanamycin, primary screen, streptokinase expression inhibitor project, SKKanGAS strain, BacTiter-Glo luminescence; 6 h; inhibition, % at 7.5 µM; 1.3% of 300,000 active;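 active = mean replicate score, as percent of positive control median, at least 50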;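 note: strain carries kanamycin resistance gene driven by streptokinase promoter and grows in 40 µg/ml kanamycin; loss of luminescence reflects streptokinase promoter inhibition or plain growth inhibition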
NLRP3 yeast inh: NALP3 inflammasome inhibitors in reconstituted yeast, primary screen, luminescence, uHTS; Yeast reconstituted NLRP3/ASC/caspase-1, beta-gal luminescence, 24 h; inhibition, % at 10 µM; 0.39% of 330,000 active;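 active = inhibition of 50% or more; inactive = inhibition below 50%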
tim23-1 inh: growth inhibitors of tim23-1 mutant yeast, primary screen, luminescence, uHTS. S. cerevisiae tim23-1 growth, BacTiter-Glo luminescence, 24 h. inhibition, % at 20 µM. 1.3% of 330,000 active. AID 463212, 2010;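 active = growth inhibition of the mutant yeast at or above 50%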;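 note: temperature-sensitive mutant grown at 25 °C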
PfHsp90 yeast 2: growth inhibition of PfHsp90-expressing yeast, primary screen, antimalarial PfHsp90 inhibitor project, S. cerevisiae, BacTiter-Glo luminescence, single point, set 2. 0.32% of 310,000 active. inhibition, % at 9.4 µM. BacTiter-Glo ATP, 48 h; yeast lacking PDR1 and PDR3 efflux regulators;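 active = every replicate shows inhibition above about 80%, whatever the replicate mean, limit read from the data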
TIM10 inh: growth inhibitors of isogenic TIM10 control yeast, primary screen, counter-screen for tim10-1 yeast inhibitor project, luminescence, uHTS. S. cerevisiae TIM10 strain growth, BacTiter-Glo luminescence, 24 h. inhibition, % at 10 µM. 1.4% of 330,000 active;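 active = inhibition of 40% or more at the single tested concentration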;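 note: wild-type TIM10 isogenic control strain grown at permissive 25 °C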
tim10-1 inh: growth inhibitors of tim10-1 mutant yeast, primary screen, luminescence, uHTS | inhibition, % at 20 µM | 2.2% of 330,000 active | AID 463190, 2010 | S. cerevisiae tim10-1 ts strain growth, BacTiter-Glo, 24 h;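 active = inhibition of at least 40%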;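 note: mutant grown at 25 °C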
tim10-1 conf: growth inhibitors of tim10-1 mutant yeast, confirmation, single concentration, luminescence, S. cerevisiae; shares compounds with tim10-1 inh; 56% of 7,400 active; inhibition, % at 20 µM; AID 463213, 2010; S. cerevisiae tim10-1 ts strain growth, BacTiter-Glo, 24 h;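 active = inhibition of yeast growth at or above a set limit in either of two repeat tests at 20 µM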;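 note: tim10-1 mutant grown at permissive 25 °C to find synthetic lethal compounds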
Of the large screens only hits and unclear results are named; the others gave an inactive call (follow-up assays come after a bar, where shown). Compounds with a hit are over-represented: about 4.6% of the library has one in this group of screens.

COc1ccccc1NC(=S)N1CCN(c2nc(-c3ccccc3)cs2)CC1	tim10-1 inh 47.4 (no result: PfHsp90 yeast 2) | tim10-1 conf inactive
C/C(=N\Nc1nc2ccccc2s1)c1ccc2c(c1)OCO2	SKKanGAS inh inconclusive, tim10-1 inh 42 | tim10-1 conf inactive
CCOC(=O)c1ccc(NC(=O)CCc2nc(-c3ccccc3Cl)no2)cc1	tim10-1 inh 41 | tim10-1 conf 29
Fc1cccc(-c2cc3nc4c(c(NCc5ccco5)n3n2)CCCC4)c1	tim10-1 inh 50 | tim10-1 conf 35
O=S(=O)(Cc1ccccc1)C(CCCc1ccccc1)S(=O)(=O)Cc1ccccc1	none (no result: SKKanGAS inh, NLRP3 yeast inh, tim23-1 inh, TIM10 inh, tim10-1 inh)
COc1cc(C(C)=O)ccc1OCC(O)CN1CCN(c2ccc(C)c(C)c2)CC1 (stereo not drawn)	none
CCc1ccc(NCc2cc3c(C)nn(-c4ccccc4)c3[nH]c2=O)cc1	none
Cc1cc(C)n(-c2nc(NCCO)c3c4c(sc3n2)CCCC4)n1	none (no result: PfHsp90 yeast 2)
COc1ccc2[nH]c3c(=O)n4c(nc3c2c1)SCCC4	tim10-1 inh 40 | tim10-1 conf 39
CC(=O)c1ccc(OCc2cc(C(=O)N3CCC(c4ccncc4)CC3)no2)cc1	tim10-1 inh 44 | tim10-1 conf inactive
Cc1ccc(OCCN2CCN(c3ncnc4sc(C)c(C)c34)CC2)cc1	tim10-1 inh 47 | tim10-1 conf inactive
O=C(C1CCCO1)N1N=C(c2ccc(Br)cc2)CC1c1ccco1 (stereo not drawn)	none
CCOC(=O)c1ccc(N2C(=O)C=CC2=O)cc1	PfHsp90 yeast 2 130.2, tim10-1 inh 81.9 | tim10-1 conf 91.8
CCn1c(SCC(O)c2ccccc2)nnc1-c1ccccc1 (stereo not drawn)	none
Clc1ccccc1-c1nnc2sc(-c3ccc(Br)o3)nn12	tim10-1 inh 40.2 | tim10-1 conf 29.8
O=C(c1ccco1)N1CCN(c2ncnc3scc(-c4ccc(F)cc4)c23)CC1	tim10-1 inh 49.3 | tim10-1 conf 36.5
CCc1ccc(CN2CCCC(CNC(=O)c3cccc(OC)c3OC)C2)cc1 (stereo not drawn)	none
O=C(COc1ccc(Cl)cc1Cl)NC(=S)Nc1ccccc1C(=O)O	none (no result: PfHsp90 yeast 2)
N#C/C(=C\c1cccnc1)c1nc2c(s1)CCCC2	tim10-1 inh 43 | tim10-1 conf 32
Cc1ccc2c(c1)COc1c3ccc(C(=O)O)cc3nn1-2	none
COC(=O)c1c(NC(=O)CN2CCC3(O)CCCCC3C2c2ccccc2OC)sc(C)c1C (stereo not drawn)	tim10-1 inh 40 | tim10-1 conf inactive
O=C(Nc1ccc(Br)cc1Br)c1cccc2c1C(=O)N(C1CCCCC1)C2	tim10-1 inh 41.8 | tim10-1 conf inactive
COc1ccc(C(=O)/C=C/c2ccccc2)c(O)c1	tim10-1 inh 49 | tim10-1 conf 47
OCC1(Cc2cccc(Cl)c2)CCCN(Cc2ccc3cc(F)ccc3n2)C1 (stereo not drawn)	tim10-1 inh 48 | tim10-1 conf inactive
NC(=S)NNC(=O)Nc1cccc(Cl)c1	none
C=C(C)[C@@H]1CC[C@]2(C(=O)O)CC[C@]3(C)C(CCC4[C@@]5(C)CC[C@H](O)C(C)(C)C5CC[C@]43C)C12 (stereo partly drawn)	none
COc1cc(/C=C(\C#N)c2nc3c(s2)CCCC3)ccc1O	tim10-1 inh 44 (no result: PfHsp90 yeast 2) | tim10-1 conf inactive
O=C(NCC1CCCO1)c1ccc2c(c1)N(Cc1ccccc1)CCS2 (stereo not drawn)	tim10-1 inh 41 | tim10-1 conf inactive
CCOc1ccccc1C(=O)Nc1cc(OC)ccc1OC	tim10-1 inh 43 | tim10-1 conf 37
COc1ccc(Nc2ncnc3c2cnn3Cc2ccccc2)cc1	tim10-1 inh 46 | tim10-1 conf 34
